Assay results published in PubChem BioAssay (Tox21).
Inconclusive results are not listed. A call without a number means that no potency is given here. Unmarked numbers belong to inactive results. Activity calls are given as the source filed them. Calls follow the shape of the dose curve; as a rule, active = well fitted curve in the direction sought with a large enough effect in the repeat runs; inconclusive = weak or mixed curves; inactive = no such curve, though single readings can be large; an effect the other way counts as inactive or inconclusive.

Key:
[1] = target: Cytochrome P450 2C19 (Homo sapiens) (UniProt P33261); experiment: Cytochrome P450 Family 2 Subfamily C Member 19 (CYP2C19) small molecule antagonists: luciferase reporter qHTS assay (AID 1671197); details: P450-Glo CYP2C19 enzyme, luciferin luminescence, 1 h; series mostly up to 115 µM; also: nearly all actives have a fitted effect of over 65% in size
Chain of Cytochrome P450 2C19 (Homo sapiens) (P33261 whole entry, looked up): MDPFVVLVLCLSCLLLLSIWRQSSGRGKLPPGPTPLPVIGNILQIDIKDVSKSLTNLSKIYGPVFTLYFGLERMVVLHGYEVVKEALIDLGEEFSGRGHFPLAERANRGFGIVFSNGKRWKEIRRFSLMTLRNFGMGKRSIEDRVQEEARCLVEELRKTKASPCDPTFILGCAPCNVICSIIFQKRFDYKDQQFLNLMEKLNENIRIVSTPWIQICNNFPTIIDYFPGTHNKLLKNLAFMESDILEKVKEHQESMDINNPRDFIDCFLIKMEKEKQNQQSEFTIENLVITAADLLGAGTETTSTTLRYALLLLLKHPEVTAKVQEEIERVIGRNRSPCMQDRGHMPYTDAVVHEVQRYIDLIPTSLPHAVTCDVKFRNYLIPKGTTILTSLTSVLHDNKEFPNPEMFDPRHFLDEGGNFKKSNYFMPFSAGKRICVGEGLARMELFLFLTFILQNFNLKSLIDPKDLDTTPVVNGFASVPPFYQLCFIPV
Method in brief: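 Quantitative high-throughput screen of the Tox21 library using CYP2C19 with proluciferin substrate. Reaction: NADPH regeneration, 37C, 1 h, after 10 min compound preincubation at room temperature. Readout: luminescence.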

[2] = target: Cytochrome P450 1A2 (Homo sapiens) (UniProt P05177); experiment: Cytochrome P450 Family 1 Subfamily A Member 2 (CYP1A2) small molecule antagonists: luciferase reporter qHTS assay (AID 1671199); details: P450-Glo CYP1A2 enzyme, luciferin luminescence, 1 h; series mostly up to 115 µM; also: nearly all actives have a fitted effect of over 50% in size
Chain of Cytochrome P450 1A2 (Homo sapiens) (P05177 whole entry, looked up): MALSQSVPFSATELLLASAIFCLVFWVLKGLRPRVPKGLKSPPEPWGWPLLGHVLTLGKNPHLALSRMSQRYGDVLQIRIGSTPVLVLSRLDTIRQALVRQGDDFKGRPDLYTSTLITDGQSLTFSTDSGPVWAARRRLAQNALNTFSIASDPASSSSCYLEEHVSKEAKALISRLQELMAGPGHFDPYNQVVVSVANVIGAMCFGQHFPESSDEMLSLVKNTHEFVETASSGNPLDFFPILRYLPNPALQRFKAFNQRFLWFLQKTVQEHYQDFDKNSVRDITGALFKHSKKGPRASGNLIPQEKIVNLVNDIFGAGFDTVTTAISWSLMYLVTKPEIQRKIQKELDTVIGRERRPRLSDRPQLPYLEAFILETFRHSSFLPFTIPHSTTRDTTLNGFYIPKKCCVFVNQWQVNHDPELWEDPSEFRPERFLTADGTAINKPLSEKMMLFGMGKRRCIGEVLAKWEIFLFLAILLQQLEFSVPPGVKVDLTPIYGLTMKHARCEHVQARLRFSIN
Method in brief: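 Read-out is luminescence from luciferin detection reagent (20 min) proportional to CYP1A2 activity; compounds in DMSO preincubated 10 min with enzyme and proluciferin substrate, then NADPH regeneration solution, 1 h, room temperature.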

[3] = target: Voltage-gated inwardly rectifying potassium channel KCNH2 (Homo sapiens) (UniProt Q12809); experiment: Human Ether-a-go-go-Related Gene (hERG) channel small molecule antagonists: fluorescence cell-based qHTS assay (AID 1671200); details: hERG-U2OS cells, FluxOR thallium flux fluorescence; series mostly up to 76.8 µM; also: nearly all actives have a fitted effect of over 50% in size;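 as to activity change, negative = inhibition: hERG-expressing U2OS cells given a thallium stimulus after FluxOR II dye loading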
Chain of Voltage-gated inwardly rectifying potassium channel KCNH2 (Homo sapiens) (Q12809 whole entry, looked up): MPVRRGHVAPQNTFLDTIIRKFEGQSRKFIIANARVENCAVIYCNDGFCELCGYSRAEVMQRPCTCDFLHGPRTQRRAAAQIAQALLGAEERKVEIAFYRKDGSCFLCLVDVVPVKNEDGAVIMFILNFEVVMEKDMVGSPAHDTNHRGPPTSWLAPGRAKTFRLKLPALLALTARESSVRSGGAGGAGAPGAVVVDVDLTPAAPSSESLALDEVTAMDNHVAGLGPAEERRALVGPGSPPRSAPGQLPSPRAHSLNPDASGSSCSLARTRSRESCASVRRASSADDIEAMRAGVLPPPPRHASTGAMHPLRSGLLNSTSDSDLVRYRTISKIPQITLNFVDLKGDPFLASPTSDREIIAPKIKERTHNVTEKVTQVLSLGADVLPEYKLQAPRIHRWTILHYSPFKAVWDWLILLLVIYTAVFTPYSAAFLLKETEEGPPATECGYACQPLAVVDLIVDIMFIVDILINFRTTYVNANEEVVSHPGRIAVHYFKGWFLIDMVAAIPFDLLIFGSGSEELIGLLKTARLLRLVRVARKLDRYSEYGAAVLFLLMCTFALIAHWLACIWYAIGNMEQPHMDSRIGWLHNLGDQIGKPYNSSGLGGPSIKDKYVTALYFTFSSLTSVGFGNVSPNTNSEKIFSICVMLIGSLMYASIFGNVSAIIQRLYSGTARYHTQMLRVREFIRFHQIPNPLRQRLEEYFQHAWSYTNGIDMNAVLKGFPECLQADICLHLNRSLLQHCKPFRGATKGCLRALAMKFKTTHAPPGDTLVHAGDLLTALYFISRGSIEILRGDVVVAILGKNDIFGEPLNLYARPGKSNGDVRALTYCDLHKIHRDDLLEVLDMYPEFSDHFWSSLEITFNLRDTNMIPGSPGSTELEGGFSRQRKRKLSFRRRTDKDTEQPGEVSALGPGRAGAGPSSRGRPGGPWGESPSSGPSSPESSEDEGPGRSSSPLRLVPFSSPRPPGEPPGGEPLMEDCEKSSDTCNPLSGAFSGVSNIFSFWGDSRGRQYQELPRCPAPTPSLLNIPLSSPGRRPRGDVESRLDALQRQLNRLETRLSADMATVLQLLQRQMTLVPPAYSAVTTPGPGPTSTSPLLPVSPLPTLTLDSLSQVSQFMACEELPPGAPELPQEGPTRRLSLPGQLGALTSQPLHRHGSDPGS
Method in brief: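 hERG-U2OS cells plated overnight at 37 C, loaded with FluxOR II dye 1 h at RT in dark; after 10 min, thallium stimulus added. Fluorescence (480/540 nm) read kinetically for 2 min at 1 s intervals.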

[4] = target: Cytochrome P450 3A4 (Homo sapiens) (UniProt P08684); experiment: Cytochrome P450 Family 3 Subfamily A Member 4 (CYP3A4) small molecule antagonists: luciferase reporter qHTS assay (AID 1671201); details: P450-Glo CYP3A4 enzyme, luciferin luminescence, 1 h; series mostly up to 115 µM; also: nearly all actives have a fitted effect of over 50% in size
Chain of Cytochrome P450 3A4 (Homo sapiens) (P08684 whole entry, looked up): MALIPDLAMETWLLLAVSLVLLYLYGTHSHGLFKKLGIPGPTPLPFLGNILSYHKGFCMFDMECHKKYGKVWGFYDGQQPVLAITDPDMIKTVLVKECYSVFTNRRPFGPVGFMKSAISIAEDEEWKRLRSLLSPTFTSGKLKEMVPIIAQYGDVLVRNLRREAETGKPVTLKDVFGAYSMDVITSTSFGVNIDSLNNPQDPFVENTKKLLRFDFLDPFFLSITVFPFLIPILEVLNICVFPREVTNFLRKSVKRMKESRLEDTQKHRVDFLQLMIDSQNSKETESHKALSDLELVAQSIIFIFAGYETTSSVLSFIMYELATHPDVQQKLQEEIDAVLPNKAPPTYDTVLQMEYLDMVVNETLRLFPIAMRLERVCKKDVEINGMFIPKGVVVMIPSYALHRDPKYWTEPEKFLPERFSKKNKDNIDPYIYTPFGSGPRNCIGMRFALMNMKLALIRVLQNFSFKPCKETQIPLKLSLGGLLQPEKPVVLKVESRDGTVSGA
Method in brief: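 P450-Glo CYP3A4 luminescent assay: compounds preincubated 10 min at room temperature with enzyme and proluciferin substrate, NADPH regeneration added, 1 h room-temperature reaction, stopped with luciferin detection reagent; luminescence read after 20 min. Ketoconazole positive control.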

[5] = target: Cytochrome P450 2C9 (Homo sapiens) (UniProt P11712); experiment: Cytochrome P450 Family 2 Subfamily C Member 9 (CYP2C9) small molecule antagonists: luciferase reporter qHTS assay (AID 1671198); details: P450-Glo CYP2C9 enzyme assay, luciferin luminescence; series mostly up to 115 µM; also: nearly all actives have a fitted effect of over 50% in size
Chain of Cytochrome P450 2C9 (Homo sapiens) (P11712 whole entry, looked up): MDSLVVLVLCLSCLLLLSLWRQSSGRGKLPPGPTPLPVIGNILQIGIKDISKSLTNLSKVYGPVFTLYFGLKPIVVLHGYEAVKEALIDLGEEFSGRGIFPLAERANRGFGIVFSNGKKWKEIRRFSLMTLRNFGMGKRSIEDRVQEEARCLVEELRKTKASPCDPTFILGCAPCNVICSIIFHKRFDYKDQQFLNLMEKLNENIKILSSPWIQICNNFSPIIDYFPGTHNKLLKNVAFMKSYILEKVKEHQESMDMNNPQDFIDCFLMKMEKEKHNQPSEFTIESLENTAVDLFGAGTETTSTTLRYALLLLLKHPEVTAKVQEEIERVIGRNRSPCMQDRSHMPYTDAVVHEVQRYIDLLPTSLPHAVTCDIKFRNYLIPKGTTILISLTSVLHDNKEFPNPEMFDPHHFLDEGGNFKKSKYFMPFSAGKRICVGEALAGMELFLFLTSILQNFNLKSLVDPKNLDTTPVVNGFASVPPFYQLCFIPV
Method in brief: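 CYP2C9 activity was measured with a P450-Glo proluciferin substrate. Enzyme–substrate mix was held with compound for 10 min at room temperature, then NADPH regeneration solution was added for 1 h at 37C. Luciferin product was read as luminescence.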
Potency is read from the fitted curve at half-maximal effect.

| Structure (SMILES) | Potency [1] | Potency [2] | Potency [3] | Potency [4] | Potency [5] | activity change, negative = inhibition [4] |
| --- | --- | --- | --- | --- | --- | --- |
| [Cl][Nd]([Cl])[Cl] | inactive | inactive | inactive | inactive |  |  |
| CC(C)(O)CCc1ccccc1 | 71 µM (active) |  | inactive | inactive | inactive |  |
| CCC(Cl)CC(Cl)C(Cl)C(Cl)C(Cl)C(C)Cl (stereo not drawn) | 1.73 µM (active) |  |  |  | 1.38 µM (active) | 36.6% [at 23.6 µM] |
| CCCCC(CC)COS(=O)(=O)O (stereo not drawn) | inactive | inactive | inactive | inactive |  |  |
| CCN(CC)c1cccc(O)c1 | 5.13 µM (active) | 64.6 µM (active) | inactive | 20.4 µM (active) |  |  |
| CC(C)(C)NCC(O)COc1cccc2c1C[C@H](O)[C@H](O)C2 (stereo partly drawn) | inactive |  | inactive | inactive |  |  |
| CCC(=O)OCc1ccc(OC)cc1 | 64.9 µM (active) | 57.8 µM (active) | inactive | inactive |  |  |
| CC12CC3CC(C)(C1)CC(N)(C3)C2 | inactive | inactive | inactive | inactive |  |  |
| Cc1cccc(C)c1NC(=O)c1cc(S(N)(=O)=O)c(Cl)cc1O | inactive | inactive | inactive | inactive |  |  |
| Cc1oc(=O)oc1COC(=O)[C@@H]1N2C(=O)[C@@H](NC(=O)[C@H](N)c3ccccc3)[C@H]2SC1(C)C | inactive | inactive | inactive |  |  |  |
| CCN(CC)C(=O)N1CCN(C)CC1 | inactive |  | inactive | inactive |  |  |
| CN1C(CSCC(F)(F)F)Nc2cc(Cl)c(S(N)(=O)=O)cc2S1(=O)=O (stereo not drawn) | inactive | inactive |  |  |  |  |
| COC(=O)Nc1nc2ccc(C(=O)C3CC3)cc2[nH]1 | inactive | 10.2 µM (active) | inactive |  |  |  |
| COc1cc(C(C)=O)ccc1OCCCN1CCC(c2noc3cc(F)ccc23)CC1 | inactive | inactive | 1.07 µM (active) |  |  |  |
